Measurements reported in PubChem BioAssay (Tox21).
Inconclusive results are not listed. Where a call stands in place of a potency, no number is given. Calls of active or inactive are those of the source. Unless noted, calls follow the shape of the dose curve; as a rule, active = well fitted cell-killing curve with a large enough effect in the repeat runs; inconclusive = weak or mixed curves, or effect the other way; inactive = flat fitted curve, though single readings scatter.

assay: qHTS assay to identify small molecule agonists of the TGF-beta/Smad signaling pathway - cell viability counter screen (AID 1346829); conditions: SBE-bla HEK293T viability, CellTiter-Glo luminescence, 5 h; series mostly up to 76.8 µM; also: nearly all actives have a fitted effect of over 45% in size; also: potency is read from the fitted curve at half-maximal effect
Method in brief: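 After overnight seating at 37 C and 5% CO2, reporter cells got compounds for 5 hr and FRET substrate for 2 hr; cell viability then came from CellTiter-Glo luminescence.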

Compound	Potency
Clc1ccc(C(Cn2ccnc2)OCc2ccc(Sc3ccccc3)cc2)c(Cl)c1 (stereo not given)	inactive
NC(=O)CC[C@@H]1NC(=O)[C@H](Cc2ccccc2)NC(=O)[C@H](Cc2ccc(O)cc2)NC(=O)CCSSC[C@@H](C(=O)N2CCC[C@H]2C(=O)N[C@@H](CCCN=C(N)N)C(=O)NCC(N)=O)NC(=O)[C@H](CC(N)=O)NC1=O	inactive
O=CC=C(c1ccccc1)c1ccccc1	inactive
O=C(c1ccc(O)cc1O)c1ccc(O)cc1O	inactive
CCC1OCC(COc2ccc(Oc3ccccc3)cc2)O1 (stereo not given)	inactive
Cc1nc(-c2ccc3c(c2)CCN(CCC2CCC(NC(=O)/C=C/c4ccc(F)cc4)CC2)CC3)no1 (stereo not given)	inactive
O=C(Oc1ccccc1)c1ccccc1C(=O)Oc1ccccc1	inactive
C[C@H]1[C@H]2CC[C@H]3[C@@H]4CC=C5C[C@@H](N(C)C)CC[C@]5(C)[C@H]4CC[C@]23CN1C	inactive
Cc1c(C)c2c(c(C)c1O)CCC(C)(COc1ccc(CC3SC(=O)NC3=O)cc1)O2 (stereo not given)	inactive
COc1cc(-c2nc(NC(=O)c3cc4cc(C)cc(C)c4n3CC(=O)O)sc2CCC2CCCCC2)c(OC)cc1Cl	28.3 µM (active)
CCCCCCCCCCC=O	inactive
CSc1cnc(C)cn1	inactive
Cc1cccc(N(C)C(=S)Oc2ccc3c(c2)C2CCC3C2)c1 (stereo not given)	inactive
CCCCCCCC(=O)[O-].CCCCCCCC(=O)[O-].[Zn+2]	inactive
O=Cc1cc(O)ccc1Br	inactive
O=c1cccccc1O	inactive
COC(=O)c1cc(Cl)ccc1OC	inactive
CCOC(=O)O[C@]1(C(=O)OCCl)CC[C@H]2[C@@H]3CCC4=CC(=O)C=C[C@]4(C)[C@H]3[C@@H](O)C[C@@]21C	inactive

Compound	Potency
Cc1cc(O)c(Cl)c(C)c1Cl	inactive
C[n+]1cc2c3c(ccc2c2ccc4cc5c(cc4c21)OCO5)OCO3	6.57 µM (active)
CCCCN1CCCC[C@H]1C(=O)Nc1c(C)cccc1C	inactive
CC[C@H](c1ccc(O)cc1)[C@@H](CC)c1ccc(O)cc1	inactive
COc1cccc(N)c1	inactive
NNc1nc(-c2ccc(N)cc2)cs1	inactive
Oc1ccc(N=Nc2ccccc2)cc1	inactive
CCC(N)(CO)CO	inactive
O=C1C=CC(=O)N1c1ccc(Cc2ccc(N3C(=O)C=CC3=O)cc2)cc1	61.6 µM (active)
CN(C)CCCOC1(Cc2ccccc2)CCCCCC1	inactive
C/C=C(\C)C(=O)OCc1ccccc1	inactive
CCc1oc2ccccc2c1C(=O)c1cc(Br)c(O)c(Br)c1	inactive
N#CSc1ccc(N)c([N+](=O)[O-])c1	inactive
CCCCCCCCCCCCCCCC(=O)OC[C@H](O)[C@H]1OC(=O)C(O)=C1O	inactive
O=C(NO)C1(NS(=O)(=O)c2ccc(Oc3ccc(F)cc3)cc2)CCOCC1	inactive
Cc1c(C)c2c(c(C)c1OC(=O)CCC(=O)O)CC[C@@](C)(CCC[C@H](C)CCC[C@H](C)CCCC(C)C)O2	inactive
NNC(=O)c1cccc(C(=O)NN)c1	inactive

assay: qHTS assay to identify small molecule agonists of the TGF-beta/Smad signaling pathway (AID 1346859; active = well fitted activation curve with a large enough effect in the signal ratio in the repeat runs, not every such curve was filed as active; the % refers to the signal ratio); conditions: SBE-bla HEK293T, TGF-beta/Smad beta-lactamase reporter, 5 h; series mostly up to 76.8 µM
Method in brief: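 Each well held 4,000 SBE-bla HEK 293T cells incubated overnight before compound addition; 5 hr later the cleavable FRET substrate went on for 2 hr at room temperature, and fluorescence was read at two emissions.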

Compound	Potency
NC(=O)CC[C@@H]1NC(=O)[C@H](Cc2ccccc2)NC(=O)[C@H](Cc2ccc(O)cc2)NC(=O)CCSSC[C@@H](C(=O)N2CCC[C@H]2C(=O)N[C@@H](CCCN=C(N)N)C(=O)NCC(N)=O)NC(=O)[C@H](CC(N)=O)NC1=O	inactive
O=CC=C(c1ccccc1)c1ccccc1	inactive
CCC1OCC(COc2ccc(Oc3ccccc3)cc2)O1 (stereo not given)	inactive
Cc1nc(-c2ccc3c(c2)CCN(CCC2CCC(NC(=O)/C=C/c4ccc(F)cc4)CC2)CC3)no1 (stereo not given)	inactive
O=C(Oc1ccccc1)c1ccccc1C(=O)Oc1ccccc1	inactive
C[C@H]1[C@H]2CC[C@H]3[C@@H]4CC=C5C[C@@H](N(C)C)CC[C@]5(C)[C@H]4CC[C@]23CN1C	inactive
Cc1c(C)c2c(c(C)c1O)CCC(C)(COc1ccc(CC3SC(=O)NC3=O)cc1)O2 (stereo not given)	inactive
CCCCCCCCCCC=O	inactive
CSc1cnc(C)cn1	inactive
Cc1cccc(N(C)C(=S)Oc2ccc3c(c2)C2CCC3C2)c1 (stereo not given)	inactive
O=c1cccccc1O	inactive
COC(=O)c1cc(Cl)ccc1OC	inactive
Cc1cc(O)c(Cl)c(C)c1Cl	inactive
CCCCN1CCCC[C@H]1C(=O)Nc1c(C)cccc1C	inactive
CC[C@H](c1ccc(O)cc1)[C@@H](CC)c1ccc(O)cc1	inactive
COc1ccc(-c2ccc3cc(C(=O)O)ccc3c2)cc1C12CC3CC(CC(C3)C1)C2	inactive
NNc1nc(-c2ccc(N)cc2)cs1	inactive
Oc1ccc(N=Nc2ccccc2)cc1	inactive
CCC(N)(CO)CO	inactive
O=C1C=CC(=O)N1c1ccc(Cc2ccc(N3C(=O)C=CC3=O)cc2)cc1	inactive
CN(C)CCCOC1(Cc2ccccc2)CCCCCC1	inactive
CCc1oc2ccccc2c1C(=O)c1cc(Br)c(O)c(Br)c1	inactive
CCCCCCCCCCCCCCCC(=O)OC[C@H](O)[C@H]1OC(=O)C(O)=C1O	inactive
O=C(NO)C1(NS(=O)(=O)c2ccc(Oc3ccc(F)cc3)cc2)CCOCC1	inactive
NNC(=O)c1cccc(C(=O)NN)c1	inactive
